Screening results deposited in PubChem by The Scripps Research Institute Molecular Screening Center.
PME-1 primary: blocks human protein phosphatase methylesterase 1; recombinant PME-1, FP-Rh probe fluorescence polarization; inhibition, % at 5.9 µM; 320,000 tested, 0.53% active;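 active means inhibition above the campaign mean of all compounds plus 3 SD, cut at about 26% in these data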;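 further: competitive labeling of PME-1 active site by serine hydrolase directed probe; inhibitors block probe labeling so polarization falls and inhibition rises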
Target sequence (Q9Y570 whole entry, looked up): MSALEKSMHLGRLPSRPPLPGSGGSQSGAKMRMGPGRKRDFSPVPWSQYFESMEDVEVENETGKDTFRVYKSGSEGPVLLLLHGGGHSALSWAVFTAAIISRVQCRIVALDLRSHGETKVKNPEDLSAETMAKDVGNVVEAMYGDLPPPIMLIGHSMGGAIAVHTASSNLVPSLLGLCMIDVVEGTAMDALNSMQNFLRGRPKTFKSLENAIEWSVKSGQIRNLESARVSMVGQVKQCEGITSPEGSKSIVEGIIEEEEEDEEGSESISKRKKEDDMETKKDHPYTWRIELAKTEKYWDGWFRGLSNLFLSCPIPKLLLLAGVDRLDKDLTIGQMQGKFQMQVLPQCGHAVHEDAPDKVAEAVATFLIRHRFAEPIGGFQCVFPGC
LYPLA1 counter: counter-screen for PME1 inhibitors: inhibitors of human LYPLA1 | recombinant LYPLA1, FP-Rh probe fluorescence polarization | inhibition, % at 5.9 µM | 320,000 tested, 0.16% active;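 active means inhibition above the mean of all tested compounds plus 3 SD, set per campaign, cut at about 14% in these data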;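 further: inhibitors block serine hydrolase probe labeling of LYPLA1 so polarization falls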
Fam108B inh: Fam108B inhibition, counter-screen for RBBP9 inhibitors; recombinant Fam108B, FP-Rh probe fluorescence polarization; 300,000 tested, 0.33% active; inhibition, % at 9.51 µM;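 active means inhibition above the screen mean inhibition plus 3 SD, computed separately per campaign, cut at about 18% in these data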;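 further: inhibitors lower polarization as less probe binds the enzyme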
GSTO1 inh: GSTO1 inhibition, counter-screen for RBBP9 inhibitors; P78417; recombinant GSTO1, activity-based probe fluorescence polarization; inhibition, % at 5.96 µM; 300,000 tested, 1.1% active; AID 1974;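 active means inhibition above the campaign mean inhibition plus 3 SD, cut at about 35% in these data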
Target sequence (P78417 whole entry, looked up): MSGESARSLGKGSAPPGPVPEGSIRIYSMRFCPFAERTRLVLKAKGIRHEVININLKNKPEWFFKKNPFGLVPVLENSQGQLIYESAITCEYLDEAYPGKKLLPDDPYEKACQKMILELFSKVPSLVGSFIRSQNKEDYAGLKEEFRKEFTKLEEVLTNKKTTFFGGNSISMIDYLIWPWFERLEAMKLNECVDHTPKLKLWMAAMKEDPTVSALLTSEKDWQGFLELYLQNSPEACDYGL
PAD4 FP inh: PAD4 (human) enzyme inhibition; Q9UM07; AID 485272; 330,000 tested, 0.41% active; recombinant PAD4, RCA probe fluorescence polarization; inhibition, % at 6.36 µM;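 active means percent inhibition above a cutoff equal to the mean of all tested compounds plus 3 SD, cut at about 15% in these data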
LYPLA2 inh: LYPLA2 (human) inhibition in PME1 counter-screen; AID 2177; inhibition, % at 5.9 µM; 320,000 tested, 0.38% active; recombinant LYPLA2, FP-Rh probe fluorescence polarization; O95372;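 active means inhibition above the screen-wide mean plus 3 SD, limit set per campaign, cut at about 26% in these data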
Hits are given with their value; n = inactive; x = no result given. The list is not random: actives were taken first. Their share in the collection is about 1.7%.

SMILES	PME-1 primary	LYPLA1 counter	Fam108B inh	GSTO1 inh	PAD4 FP inh	LYPLA2 inh
CN(C)c1ccc(N=Cc2nc(-c3ccccc3)oc2O)cc1	n	n	n	n	n	n
CCN(CC)c1cc(Cl)c2nonc2c1N	n	n	n	n	n	n
Nc1cc(N)cc(-c2nc3ccccc3[nH]2)c1	32	n	n	n	n	n
CC1=NC(=O)C(N=Nc2cccc(O)c2)N1c1ccccc1 (centres undefined)	30	n	n	n	n	n
COc1ccc(-c2cc(C(F)(F)F)nc(SCC(=O)Nc3ccc4c(c3)OCO4)n2)cc1	n	n	n	n	n	n
O=C(c1cc(-c2ccc(F)cc2)nc2ccccc12)N1CCN(C2CCS(=O)(=O)C2)CC1 (centres undefined)	n	n	x	x	n	n
CCOc1ccccc1NC(=O)C(Sc1nnnn1C)c1ccccc1 (centres undefined)	n	n	n	n	n	n
COC1=C(Nc2ccccc2)C(=O)c2ccccc2C1=O	n	n	n	49	n	n
Oc1[nH]c2ccccc2c1N=Nc1nc2ccccc2s1	29.4	n	n	n	n	n
O=C1NC(=O)/C(=C\c2ccc(O)cc2O)S1	n	n	n	63.4	n	n
CC(C)(C=O)C1=CC(=O)c2ccccc2C1=O	n	n	n	48.7	n	n
O=C(O)CC1S/C(=N/N=C/C=C/c2ccccc2[N+](=O)[O-])NC1=O (centres undefined)	n	n	n	n	n	n
COC(=O)c1cc(NC(=S)NC(=O)c2ccccc2)ccc1N1CCOCC1	n	n	n	n	n	n
CCOc1ccc(S(=O)(=O)N(C(=O)c2ccco2)c2cc3sc(=O)oc3c3ccccc23)cc1	n	n	n	37	n	n
COC(=O)C1=CN(CCCN2CCCC2=O)C=C(C(=O)OC)C1c1ccccc1C(F)(F)F	n	n	n	n	n	n
O=C(O)C1Nc2c(C(=O)N3CCOCC3)cccc2C2C=CCC12 (centres undefined)	n	n	n	36	n	n
O=C(NCCCN1CCOCC1)c1coc2ccccc2c1=O	n	n	n	35.2	n	n
Oc1ccc2ccccc2c1/C=N/n1cnnc1	n	n	n	n	n	n
O=C(Cc1ccc(Cl)cc1)NCCc1c[nH]c2ccccc12	n	n	n	n	n	n
O=C(CNC(=O)c1ccco1)OCN1C(=O)c2ccccc2C1=O	n	n	n	37	n	n
Cn1cnnc1SCC(=O)Nc1sc2c(c1C(N)=O)CCC2	n	n	n	35.9	n	n
COc1ccc(-c2nc(NC(=O)c3[nH]c(C)c(C(C)=O)c3C)sc2C)cc1	47	n	n	n	n	n
Cc1cccnc1Nc1nc(-c2ccc(O)c(O)c2)cs1	36	n	n	n	n	n
Cc1ccc(NC2=C/C(=N/S(=O)(=O)c3cccs3)c3ccccc3C2=O)cc1	n	n	n	64.6	n	n
O=C1CSC2=NCN(c3ccc4c(c3)OCO4)CN12	n	n	n	n	n	n
SMILES	PME-1 primary	LYPLA1 counter	Fam108B inh	GSTO1 inh	PAD4 FP inh	LYPLA2 inh
O=C(N/N=C/c1cccc(Br)c1)C1CC(=O)N(c2ccccc2)C1 (centres undefined)	n	n	n	n	n	n
Cc1c(C(=O)N(C)C2CC(C)(C)NC(C)(C)C2)oc2c(F)cccc12	n	n	n	n	n	n
COc1cc(/C=N/NC(=O)c2sc(N)c(C#N)c2C)cc(Br)c1O	31	n	n	n	n	n
Cc1nn(-c2cc(N3CCCCC3)ccc2N)c(=O)c2ccccc12	n	n	n	n	n	n
Cc1ccc(SCc2nc3ncccn3c2Br)cc1	n	n	n	n	n	n
COc1cc(C2C3CN(C)CC=C3C(C#N)=C(N)C2(C#N)C#N)ccc1OC(C)C (centres undefined)	n	n	n	n	n	n
Cc1ccc(C(=O)Nc2ccc(C(=O)N/N=C/c3c[nH]c4ccccc34)cc2)cc1	n	n	n	n	n	n
Cn1c(=O)[nH]c(=O)c2c1nc(Br)n2CCSc1nc2ccccc2o1	n	n	n	n	n	n
CCCN1CCCc2cc(CN)ccc21	n	n	n	63.6	27.6	n
CCOc1ccc(NC(=O)C(c2ccccn2)N(C(=O)CCl)c2ccc(OC)cc2)cc1 (centres undefined)	n	n	n	36	n	n
O=c1cc(-c2ccccc2Cl)oc2c(NS(=O)(=O)c3cc(Cl)cc(Cl)c3O)ccc(O)c12	57	n	n	n	n	n
O=C1C(NS(=O)(=O)c2ccccc2)=C(N2CCN(c3ccc(F)cc3)CC2)C(=O)c2ccccc21	n	n	n	n	n	n
CCCCN(C(=O)c1oc2ccc(OCC)cc2c1C)c1c(N)n(CC(C)C)c(=O)[nH]c1=O	n	n	n	n	n	n
Cc1ccc(C(=O)CC(=O)c2ccccc2)cc1	n	n	n	n	n	n
Cc1ccc(-c2nn(-c3ccccc3)cc2NC(=O)CCl)cc1	n	n	n	68.6	n	n
O=C1c2ccccc2C(=O)N1CCCCSc1nnnn1-c1ccccc1	n	n	n	n	n	n
CC(C)c1ccc2[nH]c(O)c(N=NC(=O)c3ccc(CSc4nncn4C)cc3)c2c1	30	n	n	n	n	n
CCc1ccc(N2C(=O)CC(NNc3nc4ccccc4s3)C2=O)cc1 (centres undefined)	n	n	n	37.6	n	n
Oc1ccccc1Oc1ncc(Br)c(N2CCOCC2)n1	n	n	n	n	n	n
Cc1noc(C(F)(F)F)c1C(=O)NNC(=O)c1cccc(C(F)(F)F)c1	n	n	n	n	n	n
CCCn1c(N)c(C(=O)CN(C)CC(=O)Nc2ccccc2CC)c(=O)[nH]c1=O	33	n	x	x	n	n
